# High-throughput results (PubChem BioAssay)
# SW480 rereplic: A quantitative high throughput screen for small molecules that induce DNA re-replication in SW480 colon adenocarcinoma cells; SW480 DNA re-replication, Hoechst DNA content imaging, 48 h; Potency, µM (doses to about 46.1 µM), for the others: at the highest dose re-replication activation, usual class: activators; hit rate 1.8% among 340,000; AID 624297, 2012; note: % of control where 0% means no effect; nearly all actives have a fitted effect of over 55% in size
#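 Cells (250 per well) received 23 nL compound or DMSO by pin tool and were kept 48 hr at 37 C, 5% CO2. Nuclei were then stained with Hoechst for 40 min and scanned for DNA content.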
# Gal4-VP16 FLuc: VP16 counterscreen qHTS for inhibitors of ROR gamma transcriptional activity; Drosophila S2 Gal4-VP16 UAS-luciferase, luminescence, 20 h; Potency, µM (titrated, usually from 53.6 µM), inactives show at the top dose activity, negative = inhibition, most hits filed as inhibitors; hit rate 3.5% among 310,000; AID 2546, 2010;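 note: Gal4-VP16 expression switched on by copper sulfate through the metallothionein promoter; % is set by controls: 0 for no effect and ±100 for the full control effect; nearly all actives have a fitted effect of over 50% in size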
# ELG1 repair inh: qHTS screen for small molecules that inhibit ELG1-dependent DNA repair in human embryonic kidney (HEK293T) cells expressing luciferase-tagged ELG1. hit rate 2.3% among 330,000. HEK293T ELG1-luciferase reporter, luminescence, 16 h; DNA damage induced by 5-fluorouridine. Potency, µM (series often up to 46.1 µM), without a hit: at the highest dose activity change, negative = inhibition, most hits filed as inhibitors. AID 504467, 2011; note: % is set by controls: 0 for no effect and ±100 for the full control effect; nearly all actives have a fitted effect of over 55% in size
#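 Overnight (16 hr) co-exposure of 2,000 cells/well to 5-fluorouridine and compound at 37 °C preceded detection. Luciferase was quantified via ONE-Glo luminescence; loss of signal denotes inhibition.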
# MCF10A rereplic: A quantitative high throughput screen for small molecules that induce DNA re-replication in MCF 10a normal breast cells; hit rate 2.9% among 350,000; Potency, µM (doses to about 46.1 µM), inactives show top-dose activity, positive = re-replication, most hits filed as activators; MCF 10A DNA re-replication, Hoechst nuclear intensity, 48 h; AID 624296, 2012; note: % of control where 0% means no effect; nearly all actives have a fitted effect of over 50% in size
# RORgamma inh: qHTS for inhibitors of ROR gamma transcriptional activity. AID 2551, 2010. Potency, µM (doses to about 53.6 µM), for the others: at the highest dose activity change, negative = inhibition, usual class: inhibitors. Drosophila S2 Gal4-RORgamma UAS-luciferase reporter, 20 h. hit rate 5.4% among 310,000. Nuclear receptor ROR-gamma (Mus musculus), P51450; note: % is set by controls: 0 for no effect and ±100 for the full control effect; nearly all actives have a fitted effect of over 60% in size
# Target sequence (P51450 whole entry, looked up, the tested form may be a part): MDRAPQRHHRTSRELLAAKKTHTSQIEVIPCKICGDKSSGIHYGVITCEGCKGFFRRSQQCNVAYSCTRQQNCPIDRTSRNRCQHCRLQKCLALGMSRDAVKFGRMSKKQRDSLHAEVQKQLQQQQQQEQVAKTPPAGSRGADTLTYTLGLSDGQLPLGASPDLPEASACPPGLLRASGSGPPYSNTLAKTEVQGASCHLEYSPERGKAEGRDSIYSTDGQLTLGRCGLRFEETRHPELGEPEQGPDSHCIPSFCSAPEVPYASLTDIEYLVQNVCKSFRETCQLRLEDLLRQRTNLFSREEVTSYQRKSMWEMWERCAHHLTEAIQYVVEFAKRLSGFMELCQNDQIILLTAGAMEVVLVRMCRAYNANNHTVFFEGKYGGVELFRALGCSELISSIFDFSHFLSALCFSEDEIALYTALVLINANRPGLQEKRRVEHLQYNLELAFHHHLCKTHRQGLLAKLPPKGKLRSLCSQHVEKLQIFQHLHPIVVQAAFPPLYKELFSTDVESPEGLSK
#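 Drosophila S2 cells stably expressing Gal4-DBD/mouse RORγ fusion under metallothionein promoter plus UAS-luciferase; compound 1 h, then 700 uM CuSO4 induction for 20 h at ambient temperature; inhibition read as reduced luminescence.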
# The depositor's hits bear a star; u = inconclusive; x = not tested or not shown; [ ] = dose if it differs, or a comment. The list is not random: actives were taken first. Their share in the collection is about 10%. Calls come from the whole dose curve; as a rule, active = well fitted curve in the direction sought with a large enough effect; inconclusive = small, poorly fitted or top-dose-only effect, or another doubt; inactive = no such curve, though single readings can be large; an effect the other way counts as inactive or inconclusive. Potency is the fitted concentration of half-maximal effect.
SMILES,SW480 rereplic,Gal4-VP16 FLuc,ELG1 repair inh,MCF10A rereplic,RORgamma inh
CC(=O)c1cn(CC(=O)Nc2cccc(C)c2C)c2ccccc12,-3%,13µM*,-4%,14%,u
Cc1nc(Cl)c(Cl)n1CCOc1ccccc1,-23%,11%,13%,-11%,-25%
CCCC(=O)NC(c1ccccc1Cl)c1c(O)ccc2ccccc12 (centres undefined),u,-9%,-26%,14%,6%[10 µM]
O=C(O)c1ccc(N/N=C/c2ccc(-c3ccccc3Cl)o2)cc1,16µM*,u,u,u,u
Cc1ccc(C(=O)c2oc3ccccc3c2NC(=O)c2cc(-c3cc(C)ccc3O)n[nH]2)cc1,u,-6%,u,1.6µM*,u
COc1ccc(OC)c(S(=O)(=O)n2ccc(C)n2)c1,-44%[1.84 µM],-4%,7%,-1%,-39%
c1ccc(-c2nc(NCc3ccco3)c3oc4ccccc4c3n2)cc1,3%,-1%,-17%,16µM*,-16%
COc1ccc(S(=O)(=O)NCc2ccccn2)cc1NC(=O)c1ccccc1,9.2µM*,6%,-12%,21µM*,-24%
CCS(=O)(=O)N1CCC(c2nc(-c3ccc(C)cc3)no2)CC1,-9%,-10%,u,14%,u
C=C(C)COc1ccc(-c2[nH]ncc2-c2ccccc2)c(O)c1,3%,u,8%,u,u
COC(=O)c1c(C)oc(C)c1S(=O)(=O)NC(c1ccccc1)c1ccccc1,4%,5%,-26%,u,1%
O=C(O)c1ccc(Cl)c(S(=O)(=O)N(Cc2ccccc2)c2ccccc2)c1,1%,8%,-3%,9%,-27%
C=CCOc1nc2sc(C)c(C)c2c(=O)n1-c1ccccc1,-15%,16%,11%,1%,u
COc1ccc(-c2csc(NC(=O)C3CC(=O)N(c4ccc5c(c4)OCCO5)C3)n2)cc1 (centres undefined),x,-14%,23µM*,22%,u
Cc1cc(C)nc(NC(=O)c2ccc3c(c2)OCO3)c1,x,-17%[10 µM],u,x,0%
CCN(CC)C(=O)c1ccc(Oc2ccc([N+](=O)[O-])cc2Cl)cc1,0%,-8%,u,9%,39%
CCNC(=S)Nc1cc2oc3ccccc3c2cc1OC,14%,14%,9%,3%,21%
CN(C)c1ccc(P(=O)(OC2CCCCC2)C(O)c2cccnc2)cc1 (centres undefined),2%,-2%,2%,6%,11%
CCOc1cc(C)c(C(C)C)cc1S(=O)(=O)NCc1ccccn1,1%,11%,x,9%,10µM*
NC(=O)c1cc2c3ccccc3ccn2c1-c1ccccc1,0.73µM*,-21%,u,u,u
Fc1ccc(NCc2nnc(SCc3nnc(-c4ccccc4)o3)n2Cc2ccccc2)cc1,3%,u,16µM*,6%,22%
COc1ccc(CNC(=O)CSc2nc(-c3ccccc3)cc(-c3cccs3)c2C#N)cc1,16%,-3%,u,13%,-21%
CCCCCCCC(=O)N/N=C/c1ccc([N+](=O)[O-])o1,u,u,-3%,u,-22%
CCN(CC)/[N+]([O-])=N/Oc1cc(O/N=[N+](\[O-])N(C)C)c([N+](=O)[O-])cc1[N+](=O)[O-],x,-4%,x,x,u
O=C(Nc1ncccn1)c1ccc([N+](=O)[O-])o1,u,u,28%,9.2µM*,14µM*
SMILES,SW480 rereplic,Gal4-VP16 FLuc,ELG1 repair inh,MCF10A rereplic,RORgamma inh
CCOC(=O)/C=c1\s/c(=C\c2ccc(-c3ccccc3)cc2)c(=O)n1CC(=O)NCc1ccc2c(c1)OCO2,u,-13%,7%,u,-5%
CCCCn1c(N)c(N(CC(C)C)C(=O)c2cc3c(s2)CCCCC3)c(=O)[nH]c1=O,7.3µM*,x,24%,-2%,x
CCS(=O)(=O)c1ccc(N=Nc2ccc(O)c3ncccc23)c(OC)c1,4.6µM*,16µM*,u,u,7.1µM*
Cc1ccc(C(C#N)c2ccc3c(C(F)(F)F)cc(C(F)(F)F)nc3n2)cc1 (centres undefined),-9%,-26%,u,9%,21%
FC(F)(F)c1nnc2c(Sc3ccccn3)nc3ccccc3n12,u,20µM*,0%,u,10µM*
Cc1ccc(C(O)(C(=O)NNc2ccc3ccccc3n2)c2ccc(C)cc2)cc1,17%,8.9µM*,u,u,10µM*
CC(=O)Oc1cc2c(cc1Cl)C(c1cccs1)CC1(CC(C)(C)NC(=S)N1)O2 (centres undefined),26%,u,-14%,-4%,10µM*
O=C(NCc1ccccc1)c1cccc(F)c1F,-2%,4%,u,-4%,1%
CN(C(=O)CN1C(=O)/C(=C/c2ccccc2Cl)SC1=S)C1CCS(=O)(=O)C1 (centres undefined),0%,u,19%,u,10µM*
COC(=O)C1CSC(C(=O)OC)N1C(=O)CN1CCN(c2ccccc2)CC1 (centres undefined),-3%,-3%,5%,8%,11%
CSCC[C@H](NC(=O)OC(C)(C)C)C(=O)N/N=C/c1cccc2cccnc12,u,16µM*,u,12%,7.1µM*
O=C(CSc1ncccc1-c1nc2ccccc2[nH]1)NCc1ccco1,u,0%,0%,0%,-10%
O=C(NNC1=Nc2ccccc2SC1)c1ccc(Cl)cc1,18µM*,5.6µM*,6.5µM*,u,1.1µM*
Cc1cc(N2CCN(Cc3nc(-c4ccc(Cl)cc4)oc3C)CC2)cc(C)n1,u,5%,-27%,u,11%
Cc1ccc(S(=O)(=O)Nc2ccccc2F)cc1C(=O)NNC(=O)c1ccccc1O,12%,x,-4%,-34%,x
N#C/C(=C\c1ccccc1[N+](=O)[O-])C(=O)NC1CCCCC1,u,8.9µM*,7%,u,u
COCCNC(=S)Nc1cccc2cnccc12,2%,-13%,u,4%,-2%
COc1ccc2[nH]c3c(NCc4ccco4)ncnc3c2c1,19%,3%,u,u,u
Cc1cccc(N2CCN(C(=O)c3ccc4nccnc4c3)CC2C)c1 (centres undefined),-1%,x,-2%,6%,x
NC(=S)NN=C1CCCCCCCCCC1,-4%,x,x,u,x
O=C(CCCCCn1c(=S)[nH]c2cc3c(cc2c1=O)OCO3)N1CCN(c2ccccc2)CC1,-11%,-7%,2%,u,u
